Our source for the Euclidean distance values is the supplement of paper PMC10127200.

Holding throughout (test): Euclidean distance of Cell Painting phenotypic profile (signed KS, 77 features) to DMSO centroid (dimensionless distance); 5 or 10 uM (library dependent); higher = stronger phenotypic change vs DMSO (phenoactivity)
Common to all, as to conditions: 48 h

The test system of one assay is 786-O. The procedure, abridged: (§1)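 Phenoactivity is computed as Euclidean distance to the median vehicle profile. The profiles, drawn from 77 Harmony features scored as signed Kolmogorov-Smirnov statistics versus same-plate vehicle wells, were corrected for plate position, correlation-weighted and replicate-averaged at the top dose. Stained cells were imaged confocally at 20X (9 fields/well) after 48 h with library compounds at 10 or 5 uM, 0.1% DMSO final, in five cancer lines and a healthy fibroblast line.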

In the next assay the test system is A549. The procedure, abridged:
as §1

The subject of a further assay is DU145. The procedure, abridged: as §1
A further assay relates to FB. The procedure, abridged: as §1
A further assay deals with HEPG2. The procedure, abridged:
as §1

The subject of a further assay is OVCAR4. The procedure, abridged: as §1

Molecules are shown by their SMILES. Counter-ions that a name gives are not always drawn.

`N=C(N)NS(=O)(=O)c1ccc(N)cc1` [Sulfaguanidine]: the Euclidean distance in the assay with 786-O came out at 1.11; with A549 it was 0.776; with DU145, 1.03; in the assay with FB, 0.936; with HEPG2, 0.524; in the assay on OVCAR4, 1.55.

For `COc1cc(N2CCC(N3CCN(C)CC3)CC2)ccc1Nc1ncc(Cl)c(Nc2ccccc2P(C)(C)=O)n1`, the Euclidean distance with 786-O amounted to 1.49; in the assay on A549, 2.29; in the assay with DU145 it was 2.68; in the assay on FB, 4.2; in the assay on HEPG2, 1.51; with OVCAR4, 1.74.

For the compound `CN(C)CCC[C@@]1(c2ccc(F)cc2)OCc2cc(C#N)ccc21` [Escitalopram Oxalate], the Euclidean distance in the assay on 786-O amounted to 1.58; with A549, 1.12; in the assay with DU145, 1.67; in the assay with FB it was 0.918; in the assay on HEPG2 it was 0.791; with OVCAR4, 1.43.

Take `CN(C)CCc1c[nH]c2ccc(Cn3cncn3)cc12` [Rizatriptan Benzoate]: the Euclidean distance with 786-O was determined as 1.43; in the assay on A549, 1.08; with DU145 it was 1.46; in the assay on FB, 2.54; in the assay with HEPG2, 1.06; in the assay with OVCAR4 it was 2.42.

As to `CN[C@@H]1[C@@H](O)[C@@H](O[C@@H]2[C@@H](O)[C@H](O[C@H]3OC(CN)=CC[C@H]3N)[C@@H](N)C[C@H]2N)OC[C@]1(C)O` [Sisomicin sulfate], the Euclidean distance in the assay on 786-O came out at 1.2; in the assay with A549, 1.53; in the assay with DU145, 0.985; in the assay on FB, 0.996; with HEPG2, 0.672; in the assay with OVCAR4, 1.05.

As for `O=C(O)[C@H](O)Cc1ccc(O)c(O)c1` [Danshensu], the Euclidean distance in the assay on 786-O worked out at 1.51; with A549 it was 1.33; in the assay with DU145, 0.736; in the assay with FB, 0.877; in the assay with HEPG2, 1.33; with OVCAR4, 1.65.

In the case of `COc1ccc(-c2ccc3c(N4CCOCC4)nc(N4C[C@@H](C)O[C@@H](C)C4)nc3n2)cc1CO`, the Euclidean distance in the assay with 786-O was found to be 1.93; with A549 it was 2.15; in the assay with DU145, 1.96; in the assay with FB it was 3.61; with HEPG2, 2; in the assay on OVCAR4, 2.43.

Turning to `OCc1cc(C(O)CNCCCCCCOCCCCc2ccccc2)ccc1O` (centres undefined) [Salmeterol], the Euclidean distance with 786-O is 1.56; in the assay on A549, 1.95; in the assay on DU145 it was 1.51; in the assay on FB, 1.75; in the assay with HEPG2, 2.13; with OVCAR4 it was 1.77.

For the compound `CCN1CCN(c2cc3c(cc2F)c(=O)c(C(=O)O)cn3C2CC2)CC1` [Enrofloxacin], the Euclidean distance came out at 0.875 in the assay on 786-O; 1.1 in the assay on A549; 0.711 in the assay on DU145; 0.933 in the assay on FB; 0.992 in the assay with HEPG2; 1.67 in the assay on OVCAR4.

Turning to `O=P(O)(O)C(O)(Cn1ccnc1)P(=O)(O)O` [Zoledronic Acid], the Euclidean distance in the assay on 786-O amounted to 0.951; in the assay on A549, 1.23; with DU145 it was 0.9; in the assay on FB, 1.37; with HEPG2, 2.13; in the assay on OVCAR4, 1.11.

As to `C#Cc1cccc(Nc2ncnc3cc(OCCOC)c(OCCOC)cc23)c1` [Erlotinib], the Euclidean distance with 786-O worked out at 1.68; in the assay with A549 it was 2.34; with DU145, 1.94; in the assay with FB, 3.62; in the assay with HEPG2, 0.991; in the assay with OVCAR4, 1.87.

As for `Nc1ncnc2c1ncn2[C@@H]1O[C@H](CO)[C@@H](O)[C@@H]1O` [Vidarabine monohydrate], the Euclidean distance in the assay on 786-O is 0.895; with A549, 1.22; in the assay on DU145 it was 0.966; with FB, 0.665; in the assay on HEPG2, 1.66; in the assay on OVCAR4, 1.18.

For `COC(=O)N[C@H](C(=O)N1CC2(CC2)C[C@H]1c1nc(-c2ccc3c(c2)C(F)(F)c2cc(-c4ccc5[nH]c([C@@H]6[C@H]7CC[C@H](C7)N6C(=O)[C@@H](NC(=O)OC)C(C)C)nc5c4)ccc2-3)c[nH]1)C(C)C` [Ledipasvir (GS5885)], the Euclidean distance with 786-O was found to be 1.65; in the assay on A549 it was 1.83; with DU145, 1.33; in the assay with FB, 1.94; in the assay with HEPG2 it was 1.09; in the assay on OVCAR4, 1.18.

In the case of `O=C1c2cccc(O)c2C(=O)c2c(O)cc(CO)cc21` [Aloe-emodin], the Euclidean distance in the assay on 786-O came out at 1.1; in the assay with A549, 1.14; in the assay on DU145, 1.2; with FB it was 1.05; in the assay with HEPG2, 1.08; in the assay on OVCAR4, 1.41.

Consider `CCCCNC(=O)NS(=O)(=O)c1ccc(C)cc1` [Tolbutamide], for which the Euclidean distance worked out at 1.41 with 786-O; 0.625 in the assay with A549; 0.836 in the assay with DU145; 0.823 with FB; 0.337 in the assay on HEPG2; 0.856 in the assay on OVCAR4.

For the compound `OC[C@@H](O)CN1CCN(c2ccccc2)CC1` [Levodropropizine], the Euclidean distance with 786-O was 1.23; with A549, 1.05; in the assay with DU145, 0.896; in the assay on FB, 1.17; with HEPG2, 0.732; with OVCAR4, 1.12.

Turning to `O=c1cc(N2CCOCC2)oc2c1ccc1ccccc12`, the Euclidean distance came to 0.913 with 786-O; 1.57 in the assay with A549; 1.41 in the assay with DU145; 3.23 with FB; 1.42 in the assay on HEPG2; 4.01 in the assay on OVCAR4.

Regarding `N#Cc1ccc(Oc2ccc3c(c2)COB3O)cc1` [Crisaborole (AN2728)], the Euclidean distance in the assay with 786-O was 1.25; in the assay on A549 it was 1; with DU145 it was 0.832; in the assay on FB, 0.837; in the assay with HEPG2 it was 2.52; with OVCAR4 it was 1.91.

For the compound `C[C@H]1O[C@@H](Oc2c(-c3cc(O)c(O)c(O)c3)oc3cc(O)cc(O)c3c2=O)[C@@H](O)[C@@H](O)[C@@H]1O` [Myricitrin], the Euclidean distance turned out to be 1.28 in the assay with 786-O; 0.726 in the assay with A549; 1.03 in the assay on DU145; 1.54 in the assay on FB; 0.535 with HEPG2; 0.952 in the assay with OVCAR4.

Turning to `Cc1c(Nc2ncccc2C(=O)O)cccc1C(F)(F)F` [Flunixin Meglumin], the Euclidean distance in the assay with 786-O stood at 1.03; in the assay on A549, 0.853; in the assay with DU145 it was 0.874; with FB, 0.516; with HEPG2 it was 1.42; with OVCAR4, 1.88.

As to `Cn1c(=O)c2c(ncn2CC2OCCO2)n(C)c1=O` [Doxofylline], the Euclidean distance was 1.15 in the assay on 786-O; 0.81 in the assay with A549; 0.772 in the assay on DU145; 0.965 with FB; 0.408 in the assay on HEPG2; 1.15 in the assay on OVCAR4.

Regarding `COc1cc(NS(=O)(=O)c2ccc(N)cc2)ncn1` [Sulfamonomethoxine], the Euclidean distance in the assay with 786-O stood at 0.83; in the assay on A549, 0.926; in the assay with DU145, 0.778; with FB, 0.916; in the assay on HEPG2, 0.669; in the assay on OVCAR4, 1.12.

Turning to `CN[C@@H]1[C@@H](O[C@H]2O[C@H](CO)[C@@H](N)[C@H](O)[C@H]2O)OC2C[C@@H](N)[C@@H](O[C@H]3[C@H](O)[C@@H](O)[C@H](N)C[C@@H]3N)OC2[C@@H]1O` (some centres undefined) [Apramycin Sulfate], the Euclidean distance in the assay with 786-O is 1.51; in the assay with A549 it was 0.794; in the assay on DU145 it was 0.965; in the assay on FB it was 1.27; in the assay on HEPG2, 0.895; in the assay on OVCAR4, 1.19.

Turning to `Cc1cc(/C=C/C#N)cc(C)c1Nc1ccnc(Nc2ccc(C#N)cc2)n1` [Rilpivirine], the Euclidean distance in the assay with 786-O was 1.85; in the assay with A549 it was 2.11; with DU145 it was 1.55; in the assay on FB, 1.69; in the assay on HEPG2, 0.573; with OVCAR4, 0.925.
